Results filed as inconclusive are left out. Activity calls are given as the source filed them. Calls come from the whole dose curve; as a rule, active = well fitted activation curve with a large enough effect; inconclusive = small, poorly fitted or top-dose-only effect; inactive = flat fitted curve, though single readings scatter.
Assay: qHTS for Inhibitors of Cell Surface uPA Generation: FP59 Counterscreen for Cherry-picked Compounds; note: 0% is about no effect
Details: FP59 anthrax toxin cytotoxicity counterscreen, cells; series mostly up to 115 µM; activity (protection from FP59): at the top concentration

Compound	activity (protection from FP59)
COc1ccc(N(CN2C(=O)c3ccccc3C2=O)C(=O)C(C)C)cc1	0.575% (inactive)
CC(C)OC(=O)Nc1ccc(-c2ccc(NC(=O)OC(C)C)cc2Cl)c(Cl)c1	-1.28% (inactive)
CN(CCC#N)C(=S)Nc1ccc(Oc2ccccc2)cc1	-1.09% (inactive)
O=C(COC(=O)/C=C/c1cccc(F)c1)Nc1ccccc1	-1.26% (inactive)
COCCN(C(=O)CSc1nnc(-c2ccncc2)n1C)c1c(N)n(CC(C)C)c(=O)[nH]c1=O	-1.31% (inactive)

Source: PubChem BioAssay AID720517 (National Center for Advancing Translational Sciences (NCATS), 2013)
